Screens as filed in PubChem BioAssay.
The list is not random: actives were taken first. Their share in the collection is about 3.4%.
ANO1 activ = activates or potentiates the mouse TMEM16A chloride channel; Q8BHY3; HEK293 TMEM16A/YFP-H148Q/I152L, iodide quench fluorescence; hits give low values; B-score at 10 µM; actives 0.3% (n = 340,000);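 active means fluorescence-ratio B-score plate-corrected deviation score at least 3 library SD below zero, with starting fluorescence score within 5 deviations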;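 further: channel opened by trigger with iodide after compound preincubation; score built on the fluorescence ratio of max minus min over baseline; more negative score means more quench and so TMEM16A activation or potentiation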
MEKK2mut PB1 HTS = signal of MEK5 binding to mutant human MEKK2 PB1 domain; percent response, % at 10 µM; actives 0.35% (n = 290,000); bead flow cytometry, Alexa488-MEK5 binding to MEKK2 mutant; AID 1530; in the data active means percent response above about 24%, passing the limit was not always enough
NTR1 ag = activates human neurotensin receptor 1; P30989; NTR1-U2OS beta-arrestin-GFP spot imaging, agonist mode; activation, % at 20 µM; actives 0.17% (n = 330,000); AID 493036;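 active means activation at or above 40% of the spot to cytoplasm intensity ratio, with at least 20 cells analyzed; inconclusive means wells under 20 cells, flagged as cytotoxic or low count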;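 further: 0% = DMSO without peptide and 100% = 100 nM NTR1 peptide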
Target sequence (P30989 whole entry, looked up): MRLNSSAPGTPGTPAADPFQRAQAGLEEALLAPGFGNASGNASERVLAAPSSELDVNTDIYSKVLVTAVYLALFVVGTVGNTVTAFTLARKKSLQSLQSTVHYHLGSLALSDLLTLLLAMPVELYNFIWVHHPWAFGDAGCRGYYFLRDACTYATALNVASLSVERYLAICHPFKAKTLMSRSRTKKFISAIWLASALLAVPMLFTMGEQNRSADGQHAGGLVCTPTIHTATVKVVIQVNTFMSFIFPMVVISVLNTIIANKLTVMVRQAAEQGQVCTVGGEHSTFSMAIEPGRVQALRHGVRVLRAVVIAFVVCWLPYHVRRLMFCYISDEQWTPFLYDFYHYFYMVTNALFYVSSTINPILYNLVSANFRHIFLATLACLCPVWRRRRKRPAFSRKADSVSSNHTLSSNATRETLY
MEKK2wt PB1 HTS = raises or lowers MEK5 binding to wildtype human MEKK2 PB1 domain; actives 1.1% (n = 290,000); bead flow cytometry, Alexa488-MEK5 binding to MEKK2 WT; actives lie on both sides; AID 1531; Q9Y2U5; binding response (% of control), % at 10 µM; in the data active means binding response below about 67% or above about 130%; inconclusive means no clear call, values can overlap the other calls; inactive means in between
ANO1 block = mouse TMEM16A channel inhibition, primary screen | Q8BHY3 | HEK293 TMEM16A/YFP iodide influx fluorescence, ionomycin | normalized B-score (activity score, 25-100; higher = stronger inhibition) at 10 µM | actives 1.2% (n = 310,000);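 active means ratio plate-corrected score three or more library SD toward inhibition, starting fluorescence score within five deviations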;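 further: score derived from kinetic fluorescence span divided by baseline fluorescence per well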
MEKK3 PB1 HTS = MEKK3-MEK5 PB1 interaction, increase or decrease; actives 1.4% (n = 290,000); AID 1529; Q99759; bead-based flow cytometry, Alexa488-MEK5 binding to MEKK3; actives lie on both sides; 0 = blocked by unlabeled MEK5, 100 = vehicle; binding response (% of control), % at 10 µM;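 active means binding response more than 3 SD above or below the average of its plate-row segment, actives on both sides; inconclusive means wells at one plate position flagged as instrument error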;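 further: Alexa488 bead fluorescence after subtracting the streptavidin-only scavenger bead signal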
Starred values were filed as active, the others as inactive; i = inactive; ? = inconclusive; . = not tested or not shown.

SMILES	ANO1 activ	MEKK2mut PB1 HTS	NTR1 ag	MEKK2wt PB1 HTS	ANO1 block	MEKK3 PB1 HTS
O=C(Nc1ccc(Cl)c(Cl)c1)OCCNC(=O)c1cccc(Cl)c1	i	10	4	100	i	98
CN(CC(=O)Nc1ccccc1Cl)C(=O)COC(=O)c1ccc([N+](=O)[O-])cc1Cl	i	.	-1	.	i	.
COc1ccccc1NC(=O)CN1CCN(CC(=O)Nc2ccc(F)cc2F)CC1	i	-2	0	98	.	99
COc1cc(/C=N/NC(=O)C[n+]2ccccc2)cc(OC)c1OC	i	1	2	99	i	98
O=[N+]([O-])c1ccc(N/N=C/c2ccc[nH]2)cc1	i	5	.	-1.0*	i	83
CCCCN(CCCC)S(=O)(=O)c1ccc(NC(=O)c2cccs2)cc1	i	12	9	124	100*	107
Cc1nn(-c2ccc(Cl)nn2)c(=O)c2ccccc12	i	0	-2	93	i	100
c1ccc(Cc2nnc(-c3ccccc3)o2)cc1	-6.8*	-4	12	92	i	95
C=CCNC(=O)C1CC1(c1cccc(C)c1)c1cccc(C)c1 (centres undefined)	i	.	3	.	i	.
Cn1ncc(Br)c1C(=O)N1CCN(C(=O)c2ccco2)CC1	i	0	-1	95	i	94
COc1ccc(CNC(=O)C(c2ccco2)N(C(=O)CNS(=O)(=O)c2ccccc2)c2ccccc2C)cc1 (centres undefined)	i	-2	6	96	25*	98
COc1ccccc1N1CC(C(=O)NCC2COc3ccccc3O2)CC1=O (centres undefined)	i	.	0	.	.	.
Cc1ccc(-c2nc(N)c3c(-c4ccc(C)cc4)nn(C(C)(C)C)c3n2)cc1	i	-5	0	96	100*	89
COC(=O)C(C)Sc1nc2c(c(=O)n(C)c(=O)n2C)n1CCC(C)C (centres undefined)	i	-5	2	97	i	99
Cc1ccc(S(=O)(=O)N(C)c2ccc(OC(=O)CN3C(=O)NC(C)(c4ccccc4)C3=O)cc2)cc1C (centres undefined)	i	.	.	.	.	.
O=C(CNS(=O)(=O)c1c(Cl)cccc1Cl)OCc1csc(-c2ccccc2)n1	i	-2	1	95	i	96
O=C(c1ccc(Br)c(S(=O)(=O)N2CCOCC2)c1)N1CCN(C/C=C/c2ccccc2)CC1	i	.	.	.	.	.
Cc1ccc(NC(=O)c2ccc3c(c2)CCN3S(C)(=O)=O)cc1C	i	1	-1	98	i	100
COc1ccc2nc(/C(C#N)=C\c3ccc(C(=O)O)cc3)[nH]c2c1	i	44	0	7.0*	i	81
Cn1nc(N)nc1N1CCN(c2ccc(F)cc2)CC1	i	-1	0	98	i	103
COc1cc(OC)c(NS(=O)(=O)c2cccc(C(=O)OCC(=O)NCC3CCCO3)c2)cc1Cl (centres undefined)	-7.8*	-2	-1	105	i	106
CCCCCCCCCCCC(=O)c1c(O)cccc1O	i	2	1	100	100*	107
CN(C)c1nc(-c2cn(CCC#N)c3ccccc23)cs1	i	-6	1	-15*	i	97
Cc1cc(C)nc(NS(=O)(=O)c2ccc(NC(=O)c3cccs3)cc2)n1	i	9	0	99	i	94
O=C(CCl)NN1C(=O)NC(c2ccccc2)(c2ccccc2)C1=O	i	2	1	101	i	101
SMILES	ANO1 activ	MEKK2mut PB1 HTS	NTR1 ag	MEKK2wt PB1 HTS	ANO1 block	MEKK3 PB1 HTS
C=CCc1c(C)nc(C)nc1N/N=C/c1ccccc1O	i	-1	0	101	25*	99
O=C(Nc1c2c(nn1-c1ccccc1)CS(=O)(=O)C2)c1ccccc1C(F)(F)F	i	8	0	109	i	102
Oc1cc(-c2ccccc2)c2ccccc2c1	i	-2	3	97	i	97
O=C(Oc1ccc2c(=O)c(Oc3ccc4ccccc4c3)coc2c1)c1ccco1	-5.9*	8	-2	102	i	108
CCOC(=O)CCCCCC(=O)Nc1ccc2c(c1)C(=O)N([C@H](C)CO)C[C@@H](C)[C@H](CN(C)S(=O)(=O)c1cn(C)cn1)O2	i	.	-3	.	.	.
CSc1cccc(NS(=O)(=O)c2ccc3c(c2)CCN3C(C)=O)c1	i	4	3	104	25*	104
Cc1ccc(NC(=O)CSc2cccc[n+]2[O-])c([N+](=O)[O-])c1	i	0	0	99	i	104
O=C(COC(=O)c1ccc(O)cc1O)Nc1ccc2c(c1)OCCO2	-28*	.	2	.	.	.
CC(=O)OCC(=O)C1(O)CCC2C3CCC4=CC(=O)CCC4(C)C3(F)C(O)CC21C (centres undefined)	i	.	.	.	.	.
CCOP(=O)(c1ccccc1)C(O)c1ccc([N+](=O)[O-])cc1 (centres undefined)	i	3	1	100	i	99
O=C(Oc1ccccc1N1C(=O)C2CCCCC2C1=O)c1ccccc1 (centres undefined)	i	.	-2	.	i	.
COc1cc(C(=O)O/N=C2/C=C(C)C(=O)C=C2C)cc(OC)c1OC	i	31	-2	127	i	110
Cc1ccc(C2C(C#N)=C(N)Oc3n[nH]c(-c4cccs4)c32)cc1 (centres undefined)	i	-2	4	96	i	91
CC(C)COc1cccc(C(=O)NC(=S)Nc2cccc(NC(=O)c3ccccc3Cl)c2)c1	i	-4	2	87	i	88
CCC1CCCCN1S(=O)(=O)c1ccc(S(=O)(=O)N(Cc2cccs2)C2CC2)cc1 (centres undefined)	-16*	-2	0	85	i	88
